Screening results: PubChem, National Center for Advancing Translational Sciences (NCATS)
SARS PLP yeast = qHTS of Yeast-based Assay for SARS-CoV PLP. S. cerevisiae expressing SARS-CoV PLpro, growth rescue. Potency, µM (top dose mostly 32.9 µM), actives largely listed as activators. 0.19% of 330,000 active; note: nearly all actives have a fitted effect of over 55% in size
Cycloheximide cs = Cycloheximide Counterscreen for Small Molecule Inhibitors of Shiga Toxin. max response, %. 12% of 300,000 active. AID 2314, 2010. cell reporter, cycloheximide protein synthesis inhibition counterscreen; in the data active = max response mostly above about 13%, no sharp cut-off; inactive = mostly below about 14%; note: read at 38.3 µM for the half of the compounds with a filed dose
NS1 inh = qHTS Assay for Inhibitors of Influenza NS1 Protein Function; Potency, µM (doses to about 46.1 µM); 0.4% of 270,000 active; note: actives are rising curves; nearly all actives have a fitted effect of over 50% in size
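In this qHTS, NS1 from influenza A is expressed in budding yeast, where it slows growth. Cells are switched from glucose to 2% galactose medium (pH 6.0, -URA), treated with compound, and growth recovery is read at OD600.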
Shiga toxin inh = A qHTS for Small Molecule Inhibitors of Shiga Toxin. Vero cells, Shiga toxin protein synthesis inhibition reporter. inhibition, % at 38.7 µM. 9.2% of 290,000 active. AID 2315, 2010; in the data active = inhibition mostly above about 28%, no sharp cut-off; inactive = mostly below about 43%
Pf growth 96h = Primary qHTS for delayed death inhibitors of the malarial parasite plastid, 96 hour incubation. P. falciparum luciferase reporter growth, 96 h. Potency, µM (series often up to 28.7 µM), usual class: inhibitors. 6.9% of 320,000 active; active = well fitted inhibition curve with a large enough effect; inconclusive = small, poorly fitted or top-dose-only effect, or another doubt; inactive = no such curve, though single readings can be large or run the other way
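Cell-based qHTS: luciferase-tagged P. falciparum in erythrocytes (2% hematocrit, 0.05% parasitemia final) incubated with compounds for 96 hours, 37 C, 5% CO2; luciferase detection reagent then added and luminescence measured.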
Pf growth 48h = Primary qHTS for delayed death inhibitors of the malarial parasite plastid, 48 hour incubation | P. falciparum luciferase growth in erythrocytes, 48 h | Potency, µM (top dose mostly 28.7 µM), hits mostly inhibitors | 5.9% of 310,000 active | AID 504832, 2011; active = well fitted inhibition curve with a large enough effect; inconclusive = small, poorly fitted or top-dose-only effect, or another doubt; inactive = no such curve, though single readings can be large or run the other way
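Growth was read as firefly luciferase luminescence after a 48 h, 37 C, 5% CO2 exposure of compounds to reporter-bearing P. falciparum cultures (0.1% parasitemia, 2% hematocrit final) in Albumax-supplemented RPMI 1640.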
Numbers stand for hits; i = inactive; ? = inconclusive; nt = no result shown. Rows were chosen to be rich in hits. Some 21% of all compounds tested hit in one or more screens of this group. Unless noted, calls come from the whole dose curve.

SMILES | SARS PLP yeast | Cycloheximide cs | NS1 inh | Shiga toxin inh | Pf growth 96h | Pf growth 48h
Cc1c(C(=O)Nc2ccc(F)cc2)oc2ccc(S(=O)(=O)N3CC(C)CC(C)C3)cc12 (configuration not stated) | i | i | i | i | nt | 10µM
c1ccc(NCc2nc(-c3ccccc3)no2)cc1 | i | 56 | i | 155 | nt | i
COc1ccc(S(=O)(=O)NCC(=O)O)cc1C(=O)NC1CCCCC1 | i | i | i | i | i | i
CSc1nc(N2CCOCC2)c2c3c(sc2n1)CCCC3 | i | i | i | i | i | ?
CCCC(=O)Nc1cccc(C(=O)Nc2nccs2)c1 | i | i | i | i | nt | i
Cc1onc(-c2ccccc2)c1C(=O)N/N=C/c1c(F)cccc1Cl | i | i | i | i | i | i
OC[C@@H]1[C@@H](c2ccc(F)cc2)C(c2ccc(F)cc2)=NN1c1ccccc1 | nt | i | nt | i | nt | nt
CCCc1nnc(SCC(=O)N2CCCCC2C)n1CCOC (configuration not stated) | i | i | i | i | ? | i
COc1ccc(CNC(=O)C(c2ccco2)N(C(=O)c2snc(C(N)=O)c2N)c2ccccc2OC)cc1 (configuration not stated) | i | i | i | i | i | ?
CCOC(=O)c1cnc2ccc(C)cc2c1Sc1ccccc1C(=O)OC | i | i | i | i | ? | ?
Cc1ccc(OCCCSc2n[nH]c(N)n2)cc1 | i | 15 | i | i | i | i
N#Cc1c(NC(=O)/C=C/c2ccco2)sc2c1CCCC2 | i | 51 | i | 67 | i | i
Cc1ccc(S(=O)(=O)NCCN2CCOCC2)c(C)c1C | i | i | i | i | ? | i
CC1(C)CN(c2ccc(N3CC(C)(C)C3=O)cc2)C1=O | i | 39 | nt | 69 | i | i
CSc1nc2ccc(NC(=O)c3nn(C(C)C)c(=O)c4ccccc34)cc2s1 | i | 53.4 | ? | 101.9 | i | i
CCc1ccc2oc(-c3ccc(OC)cc3)cc(=Nc3cccc(C(=O)O)c3)c2c1 | i | 58 | nt | 137 | ? | i
COc1ccc(OC)c(N2C(=O)C(Cl)=C(N3CCCCC3)C2=O)c1 | i | i | i | i | i | i
O=c1[nH]c2ccccc2nc1Cc1ccc(Cl)cc1 | i | i | i | i | i | i
Cc1ccc(C)c(OCCC(=O)Nc2ccc(S(=O)(=O)N3CCCC3)cc2)c1 | i | nt | nt | nt | 9.3µM | ?
CC(=O)Nc1ccccc1-c1ccc(C)o1 | i | 16 | i | i | i | i
COc1cc(C(=O)NC(=S)N(C)Cc2ccccc2)cc(OC)c1OC | i | i | i | i | ? | i
COC(=O)C1=C(C(=O)OC)[C@@H]2N(C)c3ccccc3[C@@]23C[C@@H](C(=O)OC)N(C(=O)c2ccc(Br)cc2)C3=N1 | i | i | i | i | i | i
O=C(CCN1CCN(c2ccccc2F)CC1)Nc1ccccc1F | ? | 17.8 | i | i | i | i
CC1CCC(NC(=O)CC(NC(N)=O)c2ccccc2Cl)CC1 (configuration not stated) | i | 31 | ? | i | i | i
Cc1ccc(CCNC(=O)Cn2cccc2)cc1 | i | i | i | i | i | i
SMILES | SARS PLP yeast | Cycloheximide cs | NS1 inh | Shiga toxin inh | Pf growth 96h | Pf growth 48h
Cn1nc(C(=O)NNC(=O)C2CSC3(C)CCC(=O)N23)c2ccccc2c1=O (configuration not stated) | i | nt | nt | nt | i | i
COc1cc(Cl)ccc1OCc1cc(C(=O)N(C)CC2CCCCO2)no1 (configuration not stated) | i | 40 | i | 88 | ? | i
CC1(C)Cc2c(C#N)c(SCCOc3ccccc3)nc(N3CCOCC3)c2CO1 | i | i | i | i | 8.3µM | 12µM
O=C(Nc1ccc(Cl)cc1)C1=Cc2ccccc2OC1 | i | 82.9 | i | 67.6 | i | nt
Cc1csc(NS(=O)(=O)c2ccc(Cl)cc2)n1 | i | i | i | i | ? | i
CC(NC(=O)c1ccccc1OC(F)F)c1ccc(-n2ccnc2)cc1 (configuration not stated) | i | i | i | i | 12µM | ?
COc1ccc(OC)c(CCNC(=O)c2ccc(CS(=O)Cc3ccc(Cl)cc3)o2)c1 (configuration not stated) | ? | i | i | i | ? | i
O=C(Nc1ccon1)c1ccc2c(c1)OCO2 | i | 42.7 | i | 31.1 | nt | i
COc1ccc(F)cc1S(=O)(=O)N1CCN(C(=O)c2ccco2)CC1 | i | i | i | i | 10.4µM | i
Cc1ccnc(N2C(=O)c3ccccc3C2Nc2cccc(C)c2C)c1 (configuration not stated) | i | 15 | i | 28 | i | ?
C=CCN(CC=C)C(=S)NC(=O)c1ccc(-c2ccccc2)cc1 | i | i | i | i | 7.38µM | nt
CC1CCN(S(=O)(=O)c2ccc(S(=O)(=O)N3CCCC3)cc2)CC1 | i | i | i | i | i | i
C=CCC[C@@H](Cc1ccc(F)cc1)C(=O)OC[C@@H]1CCCN1C(=O)[C@@H](CC=C)CC(=O)N[C@@H](CO)Cc1ccccc1 | i | nt | nt | nt | nt | nt
Cc1cc(S(=O)(=O)Nc2nc(CN3CCOCC3)nc3sc4c(c23)CCC4)cc(C)c1C | i | nt | nt | nt | i | i
CCN(CC)CCNc1nc(-c2ccccc2)c2c(c1C#N)CC(C)(C)OC2 | i | i | i | i | 8.3µM | nt
O=C(NCC1CCCCC1)c1cccc(S(=O)(=O)N2CCCC2)c1 | i | nt | nt | nt | ? | 10µM
Cn1c(Cl)nc2ccccc21 | i | i | i | i | i | i
COc1ccccc1CN1CCN(Cc2nc(Cc3ccccc3)no2)CC1 | i | i | i | i | 12µM | ?
COc1ccc(-c2nnc(SCC(=O)Nc3ncc(C(F)(F)F)cc3Cl)n2CC(C)C)cc1 | i | 15 | i | i | i | i
Cc1cc(NC(=O)COC(=O)C2CSC3(C)CCC(=O)N23)ccc1Br (configuration not stated) | i | nt | nt | nt | nt | nt
COc1cccc(NC(=O)CCN2CCN(c3ccccc3F)CC2)c1 | ? | i | i | i | 11.7µM | i
CC1CC(C)CN(CCOc2ccc(Br)cc2)C1 (configuration not stated) | i | i | i | i | i | ?
Cc1ccc(C#N)c(SCc2nnc(-c3ccc(Cl)cc3)o2)n1 | i | 78 | i | 128 | i | i
